The text below walks through data of the supplement of paper PMC6555819.

The subject of one assay is PPARg DBDmut IVT, anti-PPARg (DBD mutation: PPARg1 K132A/R137A, NR concentration 270 nM). The assay is described as follows: PBM binding z-score (relative to random genomic background probes); higher = stronger binding; sequences stand for … in GC…GCGATTGACAGCGTAGAATGAAGG
The gist of the method: (§1)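 Binding buffer was PBS pH 7.4 with 2% milk, 0.02% Triton X-100, 1 mM DTT, 0.2 mg/mL BSA and 0.4 mg/ml salmon testes DNA. In it, ligand-free nuclear receptor dimers were incubated 1 h on custom Agilent 4×180K protein-binding microarrays carrying double-stranded probes. Antibodies against each partner (one per run) detected binding, and z-scores were calculated against random background probes after regression normalization of scanned fluorescence.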
The sequence TCTTGTAGATCAAGCAGGTTAGGAAAGCCTGAGT gave a PBM binding z-score of -0.0543.
The same measure, in the same setting: then ATCTCTAGGTAGAGTTCAGTGAAAGATCGATAGA, with 0.623; and GCTTGTAGAGCAAGGTTAAGAAAGACTAAGCTAA, with -0.41; and CAAACTAGGTCAAATGTCAAAGTCGAGCCAACCA, with 1.58.
Sequence TCATATAGGTATAGGTGAAAGTCGAACGATATGA registered a PBM binding z-score of 1.13.
The sequence CAAACTAGGTCAAGAGATCAAAGTCCGCTTCCCG showed a PBM binding z-score of 2.4.
In turn, CCTGCTAGGTCAATCGTCAGCTAAAGCAGCTCGC showed a PBM binding z-score of -1.31.
For the sequence CGTCAAAGTTCAAGGTAACGTGACAGAAAGCAGC, the PBM binding z-score is 0.308.
Sequence ATCGAAACGTCGAGGTGAGTATAGAGAAAGGGAA had a PBM binding z-score of 0.714.
For the sequence AGCGAAAGGTCGTGAGGTGAGTATACAGAAAGGC, the PBM binding z-score turned out to be 1.08.
In turn, CGAACTAGGGCATTGACAGGACAGTGAATAGTAA returned a PBM binding z-score of 0.993.
Same read-out and setting: the same measure for CGGACTGGGGCAAGGTTACCATAACGCACAGCCA: 0.000804.
As for AGCATGAGGTTACCAAAGATCAGGGAAACGCTTG, the PBM binding z-score is -0.827.
As for CTAGCAAGGTGAACAAGGTCGTTGATTACTATTC, the PBM binding z-score is -0.41.
CTACTAAGGTGAACAAGGTCGTTGATTACTATTC: the PBM binding z-score is 0.383.
Consider CGTCCAAGGTCAAAGTTCAGTGAAGAGATGACGG, for which the PBM binding z-score was found to be 1.29.
The sequence TCTTGTAGATCAATAGAGGGTAAGAAAGTGCGCT showed a PBM binding z-score of 0.811.
Sequence ATCGAAAGGTCGTGAGGTGCGTATACAGAAAGGC displayed a PBM binding z-score of 0.404.
CCTATTAGTTGAGCATAAGGGCAACCGAAGCTCG had a PBM binding z-score of 0.243.
TCTTGTAGATCAACAGGAGGTTAAAAAAGATCGA yielded a PBM binding z-score of 1.21.
For the sequence TGAATGAGGTTAAAGTTCAGGGAACGTGGCGTCG, the PBM binding z-score was found to be 1.55.
On to ATCTCTAGGTAAGACTCAATTCAGTGAAGAACGC, for which the PBM binding z-score turned out to be 1.1.
Consider AGTCAAAGTTCATCTAGGTAACGTATGATATGCT, for which the PBM binding z-score stood at 1.76.
Sequence GCTATTAGTAGAAAGGGCAACCGAATGATTCTCG had a PBM binding z-score of 0.449.
ATCCAAAGGTCGAAGGTGAGTATACCCACCCGAA: the PBM binding z-score amounted to 0.999.
For the sequence TGAATGAGGTTATATGATCAGGGAACGTTGCAAA, the PBM binding z-score came out at 0.825.
For CCTAGTTGGTCAGAAGGTCACACACCGGATATGA, the PBM binding z-score is 0.414.
Still for that read-out and setting: the same measure for ATCTCTAGGTAAAAGTTCAGTGAATCCCGAGGAT: 1.8; for TCGAGTAGGTTAGTTGGGGCATTCAGCCAACATA: -0.228; for TCTGCTAGGTCAGTTGGTCAGCTATCGAGCTGCC: 0.371.
In the case of ACAGACAGGTGATGATGGTAACTCAGGCTATCAT, the PBM binding z-score came to 0.608.
In turn, TAGCATAGGTCATTGGGCCAGTATAGTACGCATC came in with a PBM binding z-score of 0.329.
With CCTACTTGGCCAAGGTCATTGATCAGTCAAAGCA, the PBM binding z-score is -0.266.
On the same count and under the same terms, the same measure for CCAGACAGGTGAGAAGGTCACTCAGCCTCGATTA: -1.25; for ACTAGTAGTTGACTTAGGGCAACCGATACGACGC: 0.391.
ATCTCTAGGTAAGACTCAGTTCAGTGACGAACGC returned a PBM binding z-score of 0.863.
In the case of ATATATAGGTTATCGGGTCATTCAGTTTGCGCAT, the PBM binding z-score came out at 3.64.
In turn, AGTCAATGTTCACTAGGTAACGTAAGATTCAGCT registered a PBM binding z-score of 0.776.
Regarding ACTACTTGGTCAGCTGAGGTCACACACAATTCGG, the PBM binding z-score stood at 1.36.
On the same count and under the same terms, the same measure for TCTCTGAGGACACGAAAGGTCAGAGCTCGACATC: 1.37.

For another assay, the system named is PPARg homodimer (NR concentration 180 nM). Described as above. The gist of the method: as §1
In turn, TCTTGTAGATCAAGCAGGTTAGGAAAGCCTGAGT displayed a PBM binding z-score of -0.235.
The sequence ATCTCTAGGTAGAGTTCAGTGAAAGATCGATAGA displayed a PBM binding z-score of 0.95.
GCTTGTAGAGCAAGGTTAAGAAAGACTAAGCTAA came in with a PBM binding z-score of -0.216.
As to CAAACTAGGTCAAATGTCAAAGTCGAGCCAACCA, the PBM binding z-score came to 2.71.
The same measure, in the same setting: the same measure for TCATATAGGTATAGGTGAAAGTCGAACGATATGA: 0.0595; for CAAACTAGGTCAAGAGATCAAAGTCCGCTTCCCG: 2.15.
Take CCTGCTAGGTCAATCGTCAGCTAAAGCAGCTCGC: the PBM binding z-score was 0.995.
On the same count and under the same terms, the same measure for CGTCAAAGTTCAAGGTAACGTGACAGAAAGCAGC: 2.16; for ATCGAAACGTCGAGGTGAGTATAGAGAAAGGGAA: -0.637.
AGCGAAAGGTCGTGAGGTGAGTATACAGAAAGGC gave a PBM binding z-score of 1.38.
Same read-out and setting: the same measure for CGAACTAGGGCATTGACAGGACAGTGAATAGTAA: 0.464.
In the case of CGGACTGGGGCAAGGTTACCATAACGCACAGCCA, the PBM binding z-score was found to be 0.759.
In turn, AGCATGAGGTTACCAAAGATCAGGGAAACGCTTG came in with a PBM binding z-score of 0.663.
The same measure, in the same setting: then CTAGCAAGGTGAACAAGGTCGTTGATTACTATTC, with 0.474; and CTACTAAGGTGAACAAGGTCGTTGATTACTATTC, with 1.12; and CGTCCAAGGTCAAAGTTCAGTGAAGAGATGACGG, with 3.79.
TCTTGTAGATCAATAGAGGGTAAGAAAGTGCGCT displayed a PBM binding z-score of 0.572.
Same read-out and setting: the same measure for ATCGAAAGGTCGTGAGGTGCGTATACAGAAAGGC: 1.37; for CCTATTAGTTGAGCATAAGGGCAACCGAAGCTCG: 1.36; for TCTTGTAGATCAACAGGAGGTTAAAAAAGATCGA: -0.0647.
Regarding TGAATGAGGTTAAAGTTCAGGGAACGTGGCGTCG, the PBM binding z-score stood at 1.98.
Same read-out and setting: the same measure for ATCTCTAGGTAAGACTCAATTCAGTGAAGAACGC: 0.738; for AGTCAAAGTTCATCTAGGTAACGTATGATATGCT: 2.9.
The sequence GCTATTAGTAGAAAGGGCAACCGAATGATTCTCG had a PBM binding z-score of 1.28.
In turn, ATCCAAAGGTCGAAGGTGAGTATACCCACCCGAA displayed a PBM binding z-score of 2.58.
TGAATGAGGTTATATGATCAGGGAACGTTGCAAA: the PBM binding z-score is 0.489.
On the same count and under the same terms, then CCTAGTTGGTCAGAAGGTCACACACCGGATATGA, with 4.39; and ATCTCTAGGTAAAAGTTCAGTGAATCCCGAGGAT, with 1.4; and TCGAGTAGGTTAGTTGGGGCATTCAGCCAACATA, with 0.105.
TCTGCTAGGTCAGTTGGTCAGCTATCGAGCTGCC: the PBM binding z-score was 0.0545.
The same measure, in the same setting: the same measure for ACAGACAGGTGATGATGGTAACTCAGGCTATCAT: 0.0138; for TAGCATAGGTCATTGGGCCAGTATAGTACGCATC: 1.56; for CCTACTTGGCCAAGGTCATTGATCAGTCAAAGCA: 2.44.
On the same count and under the same terms, the same measure for CCAGACAGGTGAGAAGGTCACTCAGCCTCGATTA: 3.61.
For the sequence ACTAGTAGTTGACTTAGGGCAACCGATACGACGC, the PBM binding z-score is -0.372.
In turn, ATCTCTAGGTAAGACTCAGTTCAGTGACGAACGC registered a PBM binding z-score of 0.854.
Still for that read-out and setting: then ATATATAGGTTATCGGGTCATTCAGTTTGCGCAT, with 4.29.
Same read-out and setting: then AGTCAATGTTCACTAGGTAACGTAAGATTCAGCT, with 0.288; and ACTACTTGGTCAGCTGAGGTCACACACAATTCGG, with 4.02; and TCTCTGAGGACACGAAAGGTCAGAGCTCGACATC, with 2.33.
